This is part of a sample that, as a whole, favours compounds with a hit. Of some 83,000 tested, about 20% had one in any assay.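 Testing used 96-well plates and a 48-hour single-concentration exposure. Example: -40 means 40% of the starting cells died.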 The source made the active and inactive calls. The calls were made as follows: active = growth percent below 10; inactive = the rest.

The test system of the test is HL-60(TB) leukemia. Kind of test: NCI-60 one-dose screen, 48 h (100 = growth as untreated, 0 = no growth, -100 = all killed). To be noted: 10 µM unless noted.
Consider `C=CCSSc1ncnc2c1ncn2C1OC(CO)C(O)C1O` (stereo not given), for which the growth was 21.5% (inactive).
For the compound `Cc1ccc(NC(=O)c2sc3nc(C)c(C(O)c4ccccc4)cc3c2N)cc1` (stereo not given), the growth is -47.5% (active).
As for `Cc1cc(N/C=c2\sc3ncnn3c2=O)no1`, the growth was 111% (inactive).
As for `O=C1/C(=C/c2ccc([N+](=O)[O-])cc2)COc2ccc(O)c(O)c21`, the growth was -14.6% (active).
For `O=c1c2c3c(sc2nc(N/N=C/c2cn(-c4ccccc4)nc2-c2ccc(Cl)cc2)n1Cc1ccccc1)CCCC3` the value was -32.4% (active); for `COc1cc(-c2cc3cnccc3c3nc(N)c4ccncc4c23)cc(OC)c1OC`, 40.4% (inactive).
As to `COc1ccc(-c2nc(-c3ccccc3)c(-c3ccccc3)[nH]2)cc1OC1CCCCC1`, the growth is 97.6% (inactive).
Turning to `CC1(C)CCC(S(=O)(=O)c2ccc3c(c2)/C(=N\O)c2cc(S(=O)(=O)N4CCN(c5ccc(F)cc5O)CC4)ccc2-3)CC1`, the growth is -70.7% (active).
For the compound `O=C(c1ccc(C(F)(F)F)c(Cl)c1)N(Cc1ccc(Cl)cc1)c1ccc(-c2cc(C(F)(F)F)[nH]n2)c(O)c1`, the growth is -14.9% (active).
For `O=C(NNC(=S)Nc1ccccc1)c1ccncc1` the value was 117% (inactive); for `CC(=O)Oc1ccc(N2C(=O)C(Cl)=C(Nc3cccc(C(F)(F)F)c3)C2=O)cc1`, 96.5% (inactive).
Consider `CCN(CC)c1ccc(C(=O)c2ccc(N(CC)CC)cc2)cc1`, for which the growth was 9.59% (active).
For `COc1ccc(/C=C/C(=O)c2ccc(Nc3nc(Nc4ccc(F)cc4)nc(Nc4ccc(Cl)cc4)n3)cc2)cc1` the value was -0.226% (active); for `CS(=O)(=O)c1nccc(-c2c(-c3cccc(OCc4ccccc4)c3)nc3sccn23)n1`, 82.8% (inactive).
For `CCOC(=O)c1cnc2c(N=Nc3ccc(OC)cc3)c(N)nn2c1N` the value was 96.2% (inactive); for `COc1ccc(-c2nnc(COc3ccc(NC(=O)Nc4cc(C(F)(F)F)cc(C(F)(F)F)c4)cc3F)o2)cc1`, -17.2% (active).
For `CCOC(=O)C1C(=O)C=C(c2cc(OC)c(OC)c(OC)c2)CC1c1sc(N(C)Cc2ccccc2)nc1Cl` (stereo not given) the value was 80.4% (inactive).
For the compound `O=[N+]([O-])c1cccc2nsnc12`, the growth was 104% (inactive).
For `CC(=O)c1ccc(C)c(N)c1` the value was 94.8% (inactive); for `O=Cc1cc2ccccc2nc1Oc1ccc(C(F)(F)F)cc1`, 92% (inactive).
Take `CSc1nc2[nH]ncc2c(=O)[nH]1`: the growth is 114% (inactive).
As for `COc1ccc(-c2[nH]ncc2/C=C/c2cc(C(F)(F)F)[nH]c(=O)n2)cc1`, the growth is 92% (inactive).
For `CCc1nc(C)cn1C(=O)OCc1nc2nc(Cl)nc(N3CCOCC3)c2[nH]1` the value was -23.1% (active); for `CCCOc1ccc2c(c1)CC[C@@H]1[C@@H]2CC[C@@]2(C)[C@H]1CC[C@]2(C)O`, 78.8% (inactive); for `COc1cc2c(c(OC)c1OC)CCC(c1cccc(NC(=O)c3cccc(Br)c3)c1)O2` (stereo not given), 97% (inactive).
